# Experimental data: PubChem BioAssay (Tox21)
# Records with an inconclusive call do not appear. Entries that show only a call come without a potency. Activity calls are given as the source filed them. Calls follow the shape of the dose curve; as a rule, active = well fitted inhibition curve with a large enough effect in the repeat runs; inconclusive = weak or mixed curves, or effect the other way; inactive = no such curve, though single readings can be large or run the other way.
# Target: Androgen receptor (Homo sapiens) (UniProt P10275)
# Sequence (P10275 whole entry, looked up): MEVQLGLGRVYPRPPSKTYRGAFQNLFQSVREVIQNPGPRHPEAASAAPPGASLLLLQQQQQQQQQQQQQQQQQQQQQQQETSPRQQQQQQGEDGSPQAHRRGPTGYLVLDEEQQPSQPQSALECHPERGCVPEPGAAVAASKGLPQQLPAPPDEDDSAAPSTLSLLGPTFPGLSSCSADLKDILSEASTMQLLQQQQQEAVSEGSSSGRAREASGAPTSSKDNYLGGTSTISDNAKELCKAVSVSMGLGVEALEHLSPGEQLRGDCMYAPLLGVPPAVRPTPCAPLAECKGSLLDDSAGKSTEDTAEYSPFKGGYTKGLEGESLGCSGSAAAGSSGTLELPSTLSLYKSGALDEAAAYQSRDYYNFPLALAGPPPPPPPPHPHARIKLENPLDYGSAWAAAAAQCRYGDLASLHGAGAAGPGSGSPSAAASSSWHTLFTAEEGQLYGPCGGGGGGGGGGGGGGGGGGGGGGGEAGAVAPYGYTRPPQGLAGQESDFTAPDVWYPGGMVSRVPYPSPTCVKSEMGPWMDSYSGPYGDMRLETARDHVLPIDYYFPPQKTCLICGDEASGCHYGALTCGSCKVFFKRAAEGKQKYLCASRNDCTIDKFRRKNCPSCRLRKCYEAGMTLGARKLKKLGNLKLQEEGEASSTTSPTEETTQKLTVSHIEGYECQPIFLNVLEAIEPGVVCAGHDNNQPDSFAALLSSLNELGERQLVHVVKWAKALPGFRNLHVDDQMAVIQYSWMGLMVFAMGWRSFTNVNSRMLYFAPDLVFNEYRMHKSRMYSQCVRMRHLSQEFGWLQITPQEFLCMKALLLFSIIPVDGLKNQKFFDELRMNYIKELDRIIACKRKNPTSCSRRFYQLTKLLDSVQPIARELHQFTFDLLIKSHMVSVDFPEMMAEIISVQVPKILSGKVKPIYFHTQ
# Test: qHTS assay to identify small molecule antagonists of the androgen receptor (AR) signaling pathway using the MDA cell line (AID 743042; also: nearly all actives have a fitted effect of over 55% in size)
# Settings: MDA-kb2 AR-luc, MMTV luciferase, R1881 antagonist, 16 h; series mostly up to 70.3 µM
# How it was run: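 MDA-kb2 breast carcinoma cells carrying MMTV-luciferase (AR/GR responsive) were co-treated with compounds and the agonist R1881 for 16 h at 37C. Inhibition read as ONE-Glo luminescence; CellTiter-Fluor fluorescence measured in parallel for cytotoxicity.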
row,SMILES,Potency
1,CC(C)(C)C(=O)CCl,inactive
2,CNC(=O)O/N=C/C(C)(C)S(C)(=O)=O,inactive
3,c1ccc2c(c1)CCCC2,inactive
